PubChem BioAssay (NCATS)
Values joined by “and” are separate entries in the source; they are usually repeats but may differ in a detail not shown here. Equal entries are not always repeated. Records with an inconclusive call do not appear. Active and inactive are the calls of the source. Calls come from the whole dose curve; as a rule, active = well fitted curve in the direction sought with a large enough effect; inconclusive = small, poorly fitted or top-dose-only effect, or another doubt; inactive = no such curve, though single readings can be large; an effect the other way counts as inactive or inconclusive.

Assays:
MCC-13 = test: qHTS assay to identify novel small-molecules to repurpose for Merkel cell carcinoma treatment (AID 1296009); conditions: MCC and control cell lines, CellTiter-Glo viability, 72 h; series mostly up to 46 µM; note: nearly all actives have a fitted effect of over 60% in size
Outline: (§1)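 After compound transfer in DMSO, plates were kept 72 hr at 37 degree celsius. Luminescent ATP signal from CellTiter-Glo served as viability measure, normalized against DMSO and no-cell controls.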

MCC-26 = test: as above; conditions: MCC and control cell lines, CellTiter-Glo viability, 72 h; series mostly up to 46 µM
Outline: as §1

MKL-1 = test: as above; conditions: MCC and control cell lines, CellTiter-Glo viability, 72 h; series mostly up to 46 µM
Outline: as §1

MKL-2 = test: as above; conditions: MCC and control cell lines, CellTiter-Glo viability, 72 h; series mostly up to 46 µM
Outline: as §1

WaGa = test: as above; conditions: MCC and control cell lines, CellTiter-Glo viability, 72 h; series mostly up to 46 µM
Outline: as §1

UISO = test: as above; conditions: MCC and control cell lines, CellTiter-Glo viability, 72 h; series mostly up to 46 µM
Outline: as §1

C33A = test: Primary qHTS to identify gynecologic anti-cancer compounds using libraries of approved drugs and bioactive compounds (AID 1345084); conditions: Gynecologic cancer cell panel viability, ATPlite luminescence, 48 h; series mostly up to 57.5 µM; note: nearly all actives have a fitted effect of over 55% in size
Outline: (§2)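 Five-concentration response, 48 h; readout is ATP-driven luciferase luminescence.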

CAOV3 = test: as above; conditions: Gynecologic cancer cell panel viability, ATPlite luminescence, 48 h; series mostly up to 57.5 µM
Outline: as §2

CASKI = test: as above; conditions: Gynecologic cancer cell panel viability, ATPlite luminescence, 48 h; series mostly up to 57.5 µM
Outline: as §2

Es-2 = test: as above; conditions: Gynecologic cancer cell panel viability, ATPlite luminescence, 48 h; series mostly up to 57.5 µM
Outline: as §2

HeLa = test: as above; conditions: Gynecologic cancer cell panel viability, ATPlite luminescence, 48 h; series mostly up to 57.5 µM
Outline: as §2

Hek293T = test: as above; conditions: Gynecologic cancer cell panel viability, ATPlite luminescence, 48 h, control line for the selectivity index; series mostly up to 57.5 µM
Outline: as §2

JEG-3 = test: as above; conditions: Gynecologic cancer cell panel viability, ATPlite luminescence, 48 h; series mostly up to 57.5 µM
Outline: as §2

OV90 = test: as above; conditions: Gynecologic cancer cell panel viability, ATPlite luminescence, 48 h; series mostly up to 57.5 µM
Outline: as §2

PA-1 = test: as above; conditions: Gynecologic cancer cell panel viability, ATPlite luminescence, 48 h; series mostly up to 57.5 µM
Outline: as §2

SKOV3 = test: as above; conditions: Gynecologic cancer cell panel viability, ATPlite luminescence, 48 h; series mostly up to 57.5 µM
Outline: as §2

Tov-21-G = test: as above; conditions: Gynecologic cancer cell panel viability, ATPlite luminescence, 48 h; series mostly up to 57.5 µM
Outline: as §2

NIH3T3 = test: qHTS assay to identify novel small-molecules to repurpose for Merkel cell carcinoma treatment (AID 1296009); conditions: MCC and control cell lines, CellTiter-Glo viability, 72 h; at 44.8 µM (top of the series) unless noted; note: nearly all actives have a fitted effect of over 60% in size
Outline: as §1

Measured: Potency
Potency is the fitted concentration of half-maximal effect.

O=C1NC(=O)C(=Cc2cccc(C(F)(F)F)c2)S1
inactive: MCC-13 | MCC-26 | MKL-1 | MKL-2 | WaGa

O=C1NC(=O)C(=Cc2ccc(-c3ccc(F)cc3)o2)S1
inactive: MCC-13 | MCC-26 | MKL-1 | MKL-2 | UISO | WaGa

O=C(N[C@@H](c1ccccc1)[C@@H]1CCCCN1)c1cccc(C(F)(F)F)c1Cl
inactive: MCC-13 | MCC-26 | MKL-1 | MKL-2 | UISO | WaGa

CCn1c(C(=O)N(C2CC2)C2CC2)cc2c3c(ncn3C)c(Nc3cc(C)n(C)n3)nc21
not listed: NIH3T3
inactive: all other assays above

COc1cc(Nc2ncc(F)c(Nc3ccc4c(n3)NC(=O)C(C)(C)O4)n2)cc(OC)c1OC
active: CASKI 11.2 µM | HeLa 31.6 µM | SKOV3 15.8 µM
not listed: CAOV3 | OV90 | PA-1 | Tov-21-G | NIH3T3
inactive: all other assays above

CC(C)NCC(O)COc1cccc2[nH]ccc12 (centres undefined)
not listed: CAOV3 | NIH3T3
inactive: all other assays above

CN1[C@@H]2CCC[C@@H]1CC(NC(=O)c1nn(C)c3ccccc13)C2 (some centres undefined)
inactive: MCC-13 | MCC-26 | MKL-1 | MKL-2 | UISO | WaGa

Cc1cc(OCCCc2c(C(=O)O)n(Cc3cccnc3)c3c(-c4c(COc5ccc(N6CCN([S+](C)(=O)[O-])CC6)cc5)nn(C)c4C)cccc23)cc(C)c1Cl
inactive: MCC-13 | MCC-26 | MKL-1 | MKL-2 | UISO | WaGa

COc1cc2c(cc1OC)CN(CCc1ccc(NC(=O)c3cc(OC)c(OC)cc3NC(=O)c3cnc4ccccc4c3)cc1)CC2
active: PA-1 11.2 µM
inactive: MCC-13 | MCC-26 | MKL-1 | MKL-2 | UISO | WaGa

Cc1ccc(C(=O)Nc2cccc(C(F)(F)F)c2)cc1Nc1nc(-c2cccnc2)nc2c1cnn2C
inactive: MCC-13 | MCC-26 | MKL-1 | MKL-2 | WaGa

CC(C)(C)OC(=O)N[C@H]1CCCCCC=C[C@@H]2C[C@@]2(C(=O)NS(=O)(=O)C2CC2)NC(=O)[C@@H]2C[C@@H](OC(=O)N3Cc4cccc(F)c4C3)CN2C1=O
not listed: NIH3T3
inactive: all other assays above

CC(=O)Oc1cc2c(s1)CCN(C(C(=O)C1CC1)c1ccccc1F)C2 (centres undefined)
active: MKL-1 11.8 µM | MKL-2 10.5 µM | WaGa 10.5 µM
not listed: UISO | NIH3T3
inactive: all other assays above

O=c1c(-c2ccc(O)cc2)coc2cc(OC3O[C@H](CO)[C@H](O)[C@H](O)[C@H]3O)cc(O)c12 (some centres undefined)
inactive: MCC-13 | MCC-26 | MKL-1 | MKL-2 | WaGa

CCCCC1C(=O)N(c2ccccc2)N(c2ccccc2)C1=O
not listed: CAOV3 | NIH3T3
inactive: all other assays above

CCc1ccc(C=C2SC(=S)NC2=O)cc1
inactive: MCC-13 | MCC-26 | MKL-1 | MKL-2 | UISO | WaGa

O=C(CCN1CCN(C(=O)OCc2cc(Cl)cc(Cl)c2)CC1)c1ccc2[nH]c(=O)oc2c1
not listed: CAOV3 | NIH3T3
inactive: all other assays above

O=C(CCCCCCC(=O)Nc1ccccc1)NO
active: MCC-13 6.68 µM | MCC-26 20.9 µM | MKL-1 2.99 µM and 5.9 µM | MKL-2 1.88 µM and 3.32 µM | UISO 14.8 µM | C33A 6.31 µM and 14.1 µM | Es-2 7.08 µM and 12.6 µM | HeLa 8.91 µM and 10 µM | JEG-3 3.98 µM and 8.91 µM | SKOV3 3.16 µM and 12.6 µM | Tov-21-G 11.2 µM and 5.01 µM

CC(=O)N(C)C1(c2ccccc2)CCN(CCC[C@]2(c3ccc(Cl)c(Cl)c3)CCCN(C(=O)c3ccccc3)C2)CC1
inactive: MCC-13 | MCC-26 | MKL-1 | WaGa
active: MKL-2 20.9 µM | CASKI 22.4 µM | SKOV3 22.4 µM

COc1cc(O)c2c(c1)C(=O)c1cc(C)cc(O)c1C2=O
inactive: MCC-13 | MKL-1 | MKL-2 | NIH3T3 inactive [at 17.4 µM] | UISO | WaGa

O=C(Nc1cc(Cl)cc2c1[nH]c1cnccc12)c1cccnc1
inactive: MCC-13 | MKL-1 | MKL-2 | UISO | WaGa

Oc1ccc(C2CCN(c3ccnc4ccccc34)CC2)cc1O
inactive: MCC-13 | MCC-26 | UISO

O=C(O)[C@H]1O[C@H](Oc2cc3oc(-c4ccccc4)cc(=O)c3c(O)c2O)[C@H](O)[C@@H](O)[C@H]1O
inactive: MCC-13 | MCC-26 | MKL-1 | UISO | WaGa

O=c1cc(-c2ccc(O)cc2)oc2cc(O)cc(O)c12
inactive: MCC-13
active: MKL-1 2.35 µM | MKL-2 1.66 µM | WaGa 2.09 µM

C=C1C(=O)[C@@]23C(CC[C@@H]1[C@H]2O)[C@@]12CO[C@]3(O)[C@@H](O)[C@@H]1C(C)(C)CC[C@@H]2O (some centres undefined)
active: MCC-13 16.6 µM | MKL-1 1.18 µM | MKL-2 0.935 µM | UISO 14.8 µM | WaGa 0.833 µM | C33A 28.2 µM | Hek293T 28.2 µM
inactive: HeLa | OV90

O=c1cc(-c2ccccc2)oc2cc(O)c(O)c(O)c12
inactive: MCC-13 | MCC-26 | MKL-1 | UISO

Oc1ccc(C2=Cc3ccc(O)cc3OC2)cc1
active: MCC-13 10.5 µM | MCC-26 20.9 µM | MKL-1 2.96 µM | WaGa 2.35 µM

NC(=O)c1cccc2[nH]c(-c3ccc([C@H]4CCCN4)cc3F)nc12
active: MKL-1 20.9 µM | MKL-2 2.35 µM | WaGa 20.9 µM | C33A 17.8 µM | CAOV3 28.2 µM | CASKI 12.6 µM | Es-2 31.6 µM | Hek293T 17.8 µM | JEG-3 14.1 µM | OV90 14.1 µM | PA-1 12.6 µM | Tov-21-G 14.1 µM
inactive: MCC-13

CC(C)(Cc1ccc2ccccc2c1)NC[C@@H](O)COc1cccc(Cl)c1C#N
inactive: MCC-13 | MCC-26 | MKL-1 | UISO

C[C@]12CC[C@@H]3c4ccc(O)cc4C[C@@H](CCCCCCCCCS(=O)CCCC(F)(F)C(F)(F)F)[C@H]3[C@H]1CC[C@H]2O (some centres undefined)
inactive: MCC-13 | MKL-1 | MKL-2 | NIH3T3 | WaGa

COc1ccc(-c2nc(N3CCOCC3)c3sc(CN(C)c4ncc(C(=O)NO)cn4)cc3n2)cn1
active: MCC-13 0.0662 µM | MCC-26 0.0526 µM | UISO 0.0235 µM | WaGa 0.0026 µM

COCCOC(=O)C1=C(C)NC2=C(C(=O)CC(c3ccccc3OC)C2)C1c1cccc(O)c1 (centres undefined)
not listed: MKL-2 | WaGa | UISO | CAOV3 | HeLa | SKOV3 | NIH3T3
inactive: all other assays above

CN(C)Cc1ccc(-c2nc3cccc4c3n2CCNC4=O)cc1
not listed: MKL-2 | CAOV3 | Es-2 | Hek293T | PA-1 | Tov-21-G | NIH3T3
inactive: all other assays above

COc1ccc(-n2c(C)c([N+](=O)[O-])c3ccc(O)cc32)cc1
inactive: MCC-13 | MKL-1 | MKL-2 | UISO | WaGa

CC(=O)O[C@]1(C(C)=O)CC[C@H]2[C@@H]3C=C(Cl)C4=CC(=O)[C@@H]5C[C@@H]5[C@]4(C)[C@H]3CC[C@@]21C
not listed: MKL-1 | MKL-2 | WaGa | UISO | HeLa | NIH3T3
inactive: all other assays above

NC(CO)(CO)CCc1ccc(Sc2cccc(OCc3ccccc3)c2)cc1Cl
inactive: MCC-13
active: MKL-1 13.2 µM | MKL-2 23.5 µM | WaGa 5.26 µM

CC(=O)OC1C(C)OC(Oc2c(-c3ccc(O)cc3)oc3cc(O)cc(O)c3c2=O)C(O)C1OC(C)=O (centres undefined)
inactive: MCC-13 | MCC-26 | UISO

O=C(Nc1cccc(Br)c1)c1cccc(S(=O)(=O)N2CCCCCC2)c1
inactive: MCC-13 | MCC-26 | MKL-1 | MKL-2 | WaGa | CAOV3 | HeLa | JEG-3 | Tov-21-G

CC(C)C[C@H](CC(=O)O)C(=O)N[C@@H](Cc1c[nH]c2ccccc12)C(=O)N[C@@H](C)c1ccccc1
active: MKL-1 4.69 µM | WaGa 3.32 µM
inactive: MCC-13 | MCC-26 | UISO

C[C@H](NC(=O)c1sccc1OCc1ccc(Cl)cc1)c1ccccc1
inactive: MCC-13 | MKL-1

CC(C)(C)NC(=O)Nc1cccc(Nc2ncc(F)c(NC(C)(C)CO)n2)c1
not listed: MKL-1 | WaGa | CAOV3 | HeLa | NIH3T3
inactive: all other assays above

O=C(NCc1ccncc1)C12C[C@H]3C[C@@H](C1)CC(c1ccc(Cl)cc1)(C3)C2
inactive: MCC-13 | MCC-26 | MKL-2

CC1(C)O[C@H]2C[C@@H]3[C@H]4CCC5=CC(=O)C=C[C@]5(C)[C@@]4(F)[C@@H](O)C[C@]3(C)[C@]2(C(=O)CO)O1
inactive: MCC-13 | MCC-26 | UISO
active: MKL-1 18.7 µM | WaGa 13.2 µM

Cc1ccc(C(C)(O)c2nc3ccccc3s2)c(C)c1 (centres undefined)
active: MKL-1 16.6 µM | WaGa 7.43 µM
inactive: MCC-13 | MCC-26
